Most compounds without a hit are left out; they make up all but 2.4% or so of the library.
D2 PAM-1 = HTS Assay for Positive Allosteric Modulators of the Human D2 Dopamine Receptor: Primary Screen for Potentiators | D(2) dopamine receptor (Homo sapiens), P14416 | hit rate 0.34% among 340,000 | HEK293 T-REx D2, calcium flux, EC20 dopamine potentiation | AID 485347, 2010 | potentiation, % at 10 µM;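 active = potentiation over 3 SD above the plate norm, cut at about 30% in these data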; note: 0% is about no effect
Target sequence (P14416 whole entry, looked up): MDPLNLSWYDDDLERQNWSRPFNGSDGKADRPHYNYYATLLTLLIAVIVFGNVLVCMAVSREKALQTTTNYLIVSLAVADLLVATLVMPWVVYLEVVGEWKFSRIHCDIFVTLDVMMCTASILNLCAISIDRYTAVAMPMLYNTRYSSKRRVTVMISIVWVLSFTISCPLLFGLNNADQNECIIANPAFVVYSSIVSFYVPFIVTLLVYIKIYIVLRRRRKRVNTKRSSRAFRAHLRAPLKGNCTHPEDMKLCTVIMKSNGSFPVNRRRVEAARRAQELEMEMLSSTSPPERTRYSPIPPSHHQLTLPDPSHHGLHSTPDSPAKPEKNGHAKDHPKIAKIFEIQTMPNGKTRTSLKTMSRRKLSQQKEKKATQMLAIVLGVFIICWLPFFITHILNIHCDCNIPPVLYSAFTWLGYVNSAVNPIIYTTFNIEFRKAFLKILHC
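Cells plated with tetracycline inducer and held overnight at 30 C; calcium dye loaded 30–90 min at room temperature; baseline taken, compound added and read 180 s; EC20 dopamine then added and read 180 s.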
D2 antagonist = HTS Assay for Allosteric Antagonists of the Human D2 Dopamine Receptor: Primary Screen for Antagonists; hit rate 2% among 340,000; HEK293 TREx D2 cells, calcium flux, dopamine EC80; inhibition, % at 10 µM; in the data active = inhibition above about 30%; inactive = below that, where a call was filed; note: 0% is about no effect
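Antagonism is scored as inhibition of an EC80 dopamine-evoked calcium signal in a force-coupled, tetracycline-inducible HEK293 T-REx D2 line, with compound present 180 s before agonist.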
D2 PAM-2 = Beta-Arrestin HTS for Positive Allosteric Modulators of the Human D2 Dopamine Receptor: Potentiators; D(2) dopamine receptor (Homo sapiens), P14416; AID 624464, 2012; hit rate 0.23% among 360,000; potentiation, % (test concentration not listed); DiscoveRx D2 beta-arrestin cells, luminescence, 90 min; 100% = 57 uM dopamine signal; in the data active = potentiation above about 50%; inconclusive = mostly about 30% to 49%
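D2 cells co-treated with compound plus 50 nM dopamine (EC20) for 90 min at 37 deg C to detect potentiation. Beta-arrestin recruitment was read as enzyme-fragment luminescence after 1 h at ambient temperature. Full response was set by 57 uM dopamine.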
D2 ag-1 = HTS Assay for Allosteric Agonists of the Human D2 Dopamine Receptor: Primary Screen for Agonists | D(2) dopamine receptor (Homo sapiens), P14416 | HEK293 T-REx D2 cells, calcium flux agonist mode | activation, % at 2 µM | hit rate 0.53% among 340,000 | AID 485358, 2010;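 active = activation over 3 SD above normal in the single-dose calcium agonist read, cut at about 30% in these data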; note: 0% is about no effect
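Tetracycline-induced HEK293 Trex cells with D2 receptor force-coupled to calcium signaling, plated overnight at 30 C and loaded with no-wash calcium dye. Calcium flux read kinetically for 180 s after compound addition; responses flag agonists.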
D2 ag-2 = Beta-Arrestin HTS for Positive Allosteric Modulators of the Human D2 Dopamine Receptor: Agonists | D(2) dopamine receptor (Homo sapiens), P14416 | DiscoveRx PathHunter D2 beta-arrestin, luminescence, 90 min; 100% = 57 uM dopamine signal | activation, % (concentration not given with the values) | hit rate 0.084% among 360,000 | AID 624465, 2012; in the data active = activation above about 40%; inconclusive = between about 15% and that limit
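Agonist mode: compounds alone added to overnight-plated D2 PathHunter cells for 90 min at 37 C, with 57 uM final dopamine (EC100) defining full response. Beta-arrestin recruitment detected by chemiluminescent reagent, read after 1 h at ambient temperature.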
D3 arrestin ag = qHTS of D3 Dopamine Receptor Agonist: D3 Dopamine Receptor B-arrestin Agonist Confirmatory Assay | shares compounds with D2 ag-1 | DiscoveRx D3 beta-arrestin cells, luminescence, 90 min | Potency, µM (highest dose often 76.9 µM), inactives show at the top dose activation, most hits filed as activators | hit rate 4% among 2,300;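 note: potency is the fitted concentration of half-maximal effect; 100% = dopamine control response; nearly all actives have a fitted effect of over 70% in size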
D2 ag-3 = qHTS of D3 Dopamine Receptor Agonist: D2 Dopamine Receptor B-arrestin Agonist Counterscreen. DiscoveRx PathHunter D2 beta-arrestin, luminescence, 90 min; response scale: percent relative to full dopamine signal. shares compounds with D2 ag-1. Potency, µM (series often up to 76.9 µM), for the others: top-dose activation, hits mostly activators. AID 720507, 2013. hit rate 5.9% among 2,300; note: potency is the fitted concentration of half-maximal effect; % of control where 0% means no effect; nearly all actives have a fitted effect of over 70% in size
The depositor's hits bear a star; ? = inconclusive; . = no result shown. Unless noted, calls come from the whole dose curve; as a rule, active = well fitted activation curve with a large enough effect; inconclusive = small, poorly fitted or top-dose-only effect; inactive = flat fitted curve, though single readings scatter.

SMILES	D2 PAM-1	D2 antagonist	D2 PAM-2	D2 ag-1	D2 ag-2	D3 arrestin ag	D2 ag-3
O=C(Nc1ccc(S(=O)(=O)Nc2nccs2)cc1)c1cccc(N2C(=O)c3ccccc3C2=O)c1	3.7	-12.4	-7.8	0.4	-1.4	.	.
COc1cc(CN2CCN(c3ncccn3)CC2)cc(OC)c1	-22.0	86.7*	1.2	88.2*	56.3*	?	2.82µM*
COc1ccc2c(c1)c1c(c(=O)n(-c3cccc(C)c3)c(=O)n1Cc1cccc(Cl)c1)n2C	5.4	.	.	.	.	.	.
COc1ccc(NC(=O)NCCCN2CCN(c3ccccc3F)CC2)cc1	-24.8	91.5*	-3.7	82.0*	6.0	?	23.8%
O=C(Cn1cc(S(=O)(=O)Cc2cccc(Cl)c2)c2ccccc21)Nc1ccccc1C(F)(F)F	3.4	.	.	-0.4	.	.	.
Cc1cccc(Cn2c(C)c(C)c3cc(C(=O)NCc4ccco4)ccc32)c1	2.2	.	.	0.3	.	.	.
CCN(CC(=O)Nc1ccc(NC(C)=O)cc1)C(=O)c1c(C)nn(-c2ccc(F)cc2)c1Cl	.	.	-0.2	.	1.9	.	.
Cc1ccccc1C1N(c2nccs2)C(=O)C2CCCN21 (configuration not stated)	-1.6	-2.7	-6.0	0.3	2.6	.	.
COc1cccc(/C=C/C(=O)OCC(=O)NCCc2ccccc2)c1	-20.2	9.0	-3.1	46.5*	-1.6	-10.5%	-4.1%
CCOC(=O)N1CCC(NCCNC(=O)c2cccs2)CC1	.	5.7	-26.0	6.0	7.9	-9.3%	10.6%
N#Cc1ccc(C2=CC(=O)C[C@H](c3ccc(F)cc3)C2)cc1	7.6	-10.9	-12.5	0.4	1.1	3.3%	1.4%
O=C(Nc1ccc(NC(=O)C2CC2)nc1)c1cccc(F)c1	-5.9	-12.7	-20.0	-0.2	-4.2	.	.
COc1ccccc1NC(=O)C(Cc1ccccc1)NS(=O)(=O)c1ccc2c(c1)c(=O)n(C)c(=O)n2C (configuration not stated)	6.1	.	.	0.2	.	.	.
CC(C)(C)c1ccc(CSc2nc3c(c(=O)[nH]2)CCCC3)cc1	8.4	.	.	-1.6	.	.	.
CC(C)N(Cc1ccccc1)C(=O)CN1C(=O)c2ccccc2C1=O	-8.1	-2.7	-2.7	-0.3	-1.4	.	.
O=C(C1CCCN(Cc2ccc3c(c2)OCO3)C1)N1CCCC1 (configuration not stated)	1.4	-12.8	-3.7	0.2	-0.7	.	.
O=C(/C=C/c1ccco1)N1CCCC(c2ccccc2)C1 (configuration not stated)	-13.2	55.8*	2.9	57.4*	-0.5	12.3%	9.3%
CCCCN(C(=O)c1ccc(N2C(=O)c3ccccc3C2=O)cc1)c1c(N)n(CC(C)C)c(=O)[nH]c1=O	4.0	-13.3	18.5	0.2	-2.1	-0.3%	26.8%
O=C(COc1cccc(F)c1)NNC(=O)Cc1ccc(S(=O)(=O)N2CCOCC2)s1	10.2	-29.4	-2.8	0.2	12.7	-0.2%	-2.0%
Nc1c(C(=O)c2ccc(Cl)cc2)sc2nsc(SCCN3CCOCC3)c12	10.9	-7.7	-4.5	16.2	-0.8	2.1%	2.5%
COc1ccc([C@H]2CC(=O)C=C(c3ccc4c5c(cccc35)CC4)C2)cc1	-0.2	-7.7	-4.7	0.3	-1.6	-8.9%	-5.7%
Cc1cc(/C=C(\C#N)C(N)=O)c(C)n1-c1ccc(N2CCOCC2)c([N+](=O)[O-])c1	4.5	4.1	15.6	55.2*	4.3	21.2%	7.9%
COc1ccc(CCNC(=O)c2cccc(S(=O)(=O)N3CCCC3)c2)cc1OC	5.1	5.0	-11.6	-0.1	-6.5	.	.
COc1cc(CN2CCN(c3ccccc3F)CC2)cc(OC)c1O	-17.7	69.8*	-1.0	60.3*	?	?	?
O=C(NCc1cccc(C(F)(F)F)c1)C1CCCN(c2ncccn2)C1 (configuration not stated)	-33.1	3.3	-7.0	66.5*	-3.4	-9.0%	-5.2%
SMILES	D2 PAM-1	D2 antagonist	D2 PAM-2	D2 ag-1	D2 ag-2	D3 arrestin ag	D2 ag-3
Cc1nn(C(=O)c2ccccc2)c(C)c1S(=O)(=O)N1CCOCC1	5.4	.	.	0.5	.	.	.
CC(C)/C=C/CN1CCC(Oc2ccc(C(=O)N3CCCC3)cc2)CC1	.	.	.	.	.	-7.4%	-0.2%
Cc1nc(-c2ccc(Cl)cc2)sc1CCNC(=O)C(=O)Nc1ccccc1C#N	-7.2	.	.	-0.7	.	.	.
OCC1(Cc2ccc(Cl)cc2)CCN(Cc2ccccc2F)CC1	-16.9	-4.5	-25.2	1.1	-4.6	.	.
Cn1cc(-c2nnnn2-c2ccc(Cl)cc2)c(=O)c2ccccc21	-3.5	-9.9	-7.2	0.1	-2.5	.	.
COC(=O)c1ccc(NC(=O)N2CCN(c3nnc(C)c4c(C)n(-c5ccccc5)nc34)CC2)cc1	-5.3	.	.	0.6	.	.	.
O=C(N/N=C/c1cccnc1)c1cc(-c2ccccc2Cl)nc2ccccc12	7.6	3.4	-1.0	1.3	0.8	.	.
CCN(CC)CCCNC(=O)c1cc2c(-c3cccc(OC)c3)nn(C)c2s1	-2.4	-27.9	-49.4	0.3	0.1	.	.
Cn1c(CC(=O)NCCO)c(Sc2ccccc2)c2ccccc21	-22.5	-4.0	-3.6	50.3*	-4.7	-4.8%	-1.9%
CC(C)(C)OC(=O)N[C@H](C(=O)OC(C)(C)C)c1ccc2ccccc2c1	14.6	-5.9	-0.6	-1.1	-5.0	2.1%	-3.5%
Cc1n[nH]c(C)c1CCC(=O)N/N=C/c1cccs1	6.0	5.2	-3.1	-1.1	3.5	2.8%	1.3%
COc1ccc2cc(C=O)n(C)c2c1	1.3	-1.1	0.9	0.1	-3.9	2.2%	-4.6%
COc1ccc(NC(=O)C(NS(=O)(=O)c2cccc3nsnc23)C(C)C)cc1 (configuration not stated)	-1.3	.	.	.	.	.	.
Cc1cc(NC(=O)c2ccco2)ccc1-n1cnnn1	.	.	4.5	.	-1.1	-0.2%	-0.9%

From PubChem
